Laboratory results: the supplement of paper PMC10849652
The full data set covers some 8,800 targets. This sample favours those with a hit. About 0.5% of all pairs of compound and target were hits.

compound: C1CCN(C1)C(=O)NC2=CC=CC(=C2)NC3=NC=C(C(=N3)NCCC4=CN=CN4)Br; assay: log2 fold change, soluble protein after heating vs DMSO (PISA); higher = thermal stabilisation; K562 lysate, 10 uM; active = over 0.2 and 3.5 SD of the protein, either way, in both replicates (recomputed)
Summary of the method: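 Following dounce homogenisation of K562 pellets in PBS pH 7.4 with 1 mM MgCl2, crude extract at 1 mg/mL protein was incubated for 30 min with 10 μM compound. Aliquots were then heated for 3 min over 48°C-58°C and pooled, NP-40 was added to 0.5% at 4°C, and soluble protein was recovered as the supernatant at 21,000xg for 90 min. Channel-sum-equalised TMTpro 16plex LC-MS/MS quantified this protein. Each value, from duplicates, is a log-two fold change in thermal stability relative to solvent controls.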

Sequence of UniProt P31146 (P31146 whole entry, looked up): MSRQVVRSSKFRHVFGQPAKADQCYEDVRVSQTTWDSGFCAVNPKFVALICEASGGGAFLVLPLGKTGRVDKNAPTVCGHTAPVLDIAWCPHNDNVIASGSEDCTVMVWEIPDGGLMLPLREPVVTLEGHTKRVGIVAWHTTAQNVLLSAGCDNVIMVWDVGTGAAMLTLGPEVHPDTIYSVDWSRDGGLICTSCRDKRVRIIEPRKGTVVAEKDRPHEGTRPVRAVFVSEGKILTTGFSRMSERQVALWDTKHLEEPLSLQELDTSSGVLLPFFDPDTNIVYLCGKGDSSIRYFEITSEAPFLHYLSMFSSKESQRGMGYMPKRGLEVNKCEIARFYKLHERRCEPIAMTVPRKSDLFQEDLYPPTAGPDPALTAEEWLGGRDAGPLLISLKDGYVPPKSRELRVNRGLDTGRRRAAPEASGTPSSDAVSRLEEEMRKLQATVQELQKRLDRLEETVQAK
Sequence of UniProt Q99704 (Q99704 whole entry, looked up): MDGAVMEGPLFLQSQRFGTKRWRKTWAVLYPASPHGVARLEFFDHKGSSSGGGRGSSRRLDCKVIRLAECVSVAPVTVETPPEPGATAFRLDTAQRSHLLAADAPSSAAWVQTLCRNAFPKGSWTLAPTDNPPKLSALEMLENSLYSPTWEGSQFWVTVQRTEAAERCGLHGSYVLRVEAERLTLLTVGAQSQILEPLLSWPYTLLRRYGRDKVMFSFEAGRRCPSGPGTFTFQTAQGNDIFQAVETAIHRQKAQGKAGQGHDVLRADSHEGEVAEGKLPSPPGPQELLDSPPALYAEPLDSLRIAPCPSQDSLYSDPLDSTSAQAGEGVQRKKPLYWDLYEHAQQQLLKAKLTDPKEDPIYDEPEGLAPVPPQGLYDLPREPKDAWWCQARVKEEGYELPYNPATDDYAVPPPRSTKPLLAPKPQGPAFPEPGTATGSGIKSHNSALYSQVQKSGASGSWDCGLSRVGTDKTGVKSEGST
Sequence of UniProt Q9NSV4 (Q9NSV4 whole entry, looked up): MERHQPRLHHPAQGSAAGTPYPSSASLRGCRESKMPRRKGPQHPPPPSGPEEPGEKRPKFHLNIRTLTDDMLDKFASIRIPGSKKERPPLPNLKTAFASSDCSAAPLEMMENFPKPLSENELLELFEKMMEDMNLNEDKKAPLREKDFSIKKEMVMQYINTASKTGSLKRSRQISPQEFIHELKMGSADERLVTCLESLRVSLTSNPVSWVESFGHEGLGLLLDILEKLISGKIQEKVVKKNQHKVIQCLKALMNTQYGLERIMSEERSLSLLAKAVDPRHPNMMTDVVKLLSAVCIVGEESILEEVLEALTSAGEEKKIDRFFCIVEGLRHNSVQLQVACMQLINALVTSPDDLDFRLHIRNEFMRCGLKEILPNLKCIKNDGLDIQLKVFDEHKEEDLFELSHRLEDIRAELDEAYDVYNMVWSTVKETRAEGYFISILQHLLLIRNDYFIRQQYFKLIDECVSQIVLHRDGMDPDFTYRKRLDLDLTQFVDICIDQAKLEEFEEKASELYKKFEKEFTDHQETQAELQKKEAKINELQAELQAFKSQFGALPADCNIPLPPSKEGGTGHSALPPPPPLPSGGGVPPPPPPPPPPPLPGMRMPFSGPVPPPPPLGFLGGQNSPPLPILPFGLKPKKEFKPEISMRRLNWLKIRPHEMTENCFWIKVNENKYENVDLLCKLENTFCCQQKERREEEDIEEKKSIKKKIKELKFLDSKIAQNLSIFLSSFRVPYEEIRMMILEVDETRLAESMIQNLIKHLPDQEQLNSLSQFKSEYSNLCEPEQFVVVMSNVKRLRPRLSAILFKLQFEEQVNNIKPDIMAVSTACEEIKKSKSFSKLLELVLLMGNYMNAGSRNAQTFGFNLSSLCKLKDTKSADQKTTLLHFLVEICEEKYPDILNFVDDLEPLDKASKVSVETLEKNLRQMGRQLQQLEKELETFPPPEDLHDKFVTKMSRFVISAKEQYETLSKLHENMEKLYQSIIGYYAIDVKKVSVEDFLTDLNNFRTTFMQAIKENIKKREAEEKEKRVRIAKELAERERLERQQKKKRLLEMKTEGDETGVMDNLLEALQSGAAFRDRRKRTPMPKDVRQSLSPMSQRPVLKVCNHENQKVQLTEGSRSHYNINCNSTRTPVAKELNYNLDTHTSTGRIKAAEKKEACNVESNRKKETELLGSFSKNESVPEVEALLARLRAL
Sequence of UniProt Q9Y315 (Q9Y315 whole entry, looked up): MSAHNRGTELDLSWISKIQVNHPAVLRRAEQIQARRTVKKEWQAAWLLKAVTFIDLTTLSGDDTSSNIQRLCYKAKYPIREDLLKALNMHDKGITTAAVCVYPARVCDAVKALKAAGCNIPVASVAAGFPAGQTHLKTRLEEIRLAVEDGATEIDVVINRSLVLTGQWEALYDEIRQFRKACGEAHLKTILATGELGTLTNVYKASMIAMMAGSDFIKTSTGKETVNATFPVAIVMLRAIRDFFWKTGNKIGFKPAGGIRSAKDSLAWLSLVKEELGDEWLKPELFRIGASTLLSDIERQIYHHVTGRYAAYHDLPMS
Sequence of UniProt Q9UP83 (Q9UP83 whole entry, looked up): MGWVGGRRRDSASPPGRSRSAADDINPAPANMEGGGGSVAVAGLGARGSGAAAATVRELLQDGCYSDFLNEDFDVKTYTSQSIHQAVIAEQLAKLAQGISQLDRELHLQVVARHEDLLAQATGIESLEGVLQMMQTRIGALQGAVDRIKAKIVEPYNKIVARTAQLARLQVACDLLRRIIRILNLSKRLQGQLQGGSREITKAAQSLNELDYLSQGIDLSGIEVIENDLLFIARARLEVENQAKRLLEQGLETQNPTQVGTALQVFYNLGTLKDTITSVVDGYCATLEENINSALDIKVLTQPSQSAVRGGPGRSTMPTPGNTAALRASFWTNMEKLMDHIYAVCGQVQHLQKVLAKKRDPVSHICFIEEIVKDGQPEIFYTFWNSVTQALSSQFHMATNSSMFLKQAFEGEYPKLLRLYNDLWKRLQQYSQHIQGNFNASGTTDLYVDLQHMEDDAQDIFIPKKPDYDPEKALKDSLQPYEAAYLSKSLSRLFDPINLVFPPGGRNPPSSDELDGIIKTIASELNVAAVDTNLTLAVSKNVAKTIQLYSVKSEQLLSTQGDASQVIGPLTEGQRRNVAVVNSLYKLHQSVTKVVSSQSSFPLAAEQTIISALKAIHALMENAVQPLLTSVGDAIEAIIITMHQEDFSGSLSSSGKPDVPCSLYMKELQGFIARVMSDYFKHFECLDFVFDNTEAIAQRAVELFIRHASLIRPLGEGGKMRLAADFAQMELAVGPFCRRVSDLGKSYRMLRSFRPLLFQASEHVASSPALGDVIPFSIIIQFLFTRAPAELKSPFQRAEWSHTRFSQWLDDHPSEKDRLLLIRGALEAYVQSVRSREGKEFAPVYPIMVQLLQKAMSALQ
Sequence of UniProt Q96EP5 (Q96EP5 whole entry, looked up): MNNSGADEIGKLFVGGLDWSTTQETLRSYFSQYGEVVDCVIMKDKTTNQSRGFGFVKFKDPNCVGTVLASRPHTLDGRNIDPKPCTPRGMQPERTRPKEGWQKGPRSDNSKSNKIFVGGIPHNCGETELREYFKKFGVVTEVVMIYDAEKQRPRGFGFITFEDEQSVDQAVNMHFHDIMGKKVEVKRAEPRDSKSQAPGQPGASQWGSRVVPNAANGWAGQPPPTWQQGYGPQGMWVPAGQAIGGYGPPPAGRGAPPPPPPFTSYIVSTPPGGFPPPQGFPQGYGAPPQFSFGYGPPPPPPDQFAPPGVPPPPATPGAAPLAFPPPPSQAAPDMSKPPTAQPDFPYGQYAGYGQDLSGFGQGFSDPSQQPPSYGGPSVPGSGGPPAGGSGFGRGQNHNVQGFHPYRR
Sequence of UniProt P57737 (P57737 whole entry, looked up): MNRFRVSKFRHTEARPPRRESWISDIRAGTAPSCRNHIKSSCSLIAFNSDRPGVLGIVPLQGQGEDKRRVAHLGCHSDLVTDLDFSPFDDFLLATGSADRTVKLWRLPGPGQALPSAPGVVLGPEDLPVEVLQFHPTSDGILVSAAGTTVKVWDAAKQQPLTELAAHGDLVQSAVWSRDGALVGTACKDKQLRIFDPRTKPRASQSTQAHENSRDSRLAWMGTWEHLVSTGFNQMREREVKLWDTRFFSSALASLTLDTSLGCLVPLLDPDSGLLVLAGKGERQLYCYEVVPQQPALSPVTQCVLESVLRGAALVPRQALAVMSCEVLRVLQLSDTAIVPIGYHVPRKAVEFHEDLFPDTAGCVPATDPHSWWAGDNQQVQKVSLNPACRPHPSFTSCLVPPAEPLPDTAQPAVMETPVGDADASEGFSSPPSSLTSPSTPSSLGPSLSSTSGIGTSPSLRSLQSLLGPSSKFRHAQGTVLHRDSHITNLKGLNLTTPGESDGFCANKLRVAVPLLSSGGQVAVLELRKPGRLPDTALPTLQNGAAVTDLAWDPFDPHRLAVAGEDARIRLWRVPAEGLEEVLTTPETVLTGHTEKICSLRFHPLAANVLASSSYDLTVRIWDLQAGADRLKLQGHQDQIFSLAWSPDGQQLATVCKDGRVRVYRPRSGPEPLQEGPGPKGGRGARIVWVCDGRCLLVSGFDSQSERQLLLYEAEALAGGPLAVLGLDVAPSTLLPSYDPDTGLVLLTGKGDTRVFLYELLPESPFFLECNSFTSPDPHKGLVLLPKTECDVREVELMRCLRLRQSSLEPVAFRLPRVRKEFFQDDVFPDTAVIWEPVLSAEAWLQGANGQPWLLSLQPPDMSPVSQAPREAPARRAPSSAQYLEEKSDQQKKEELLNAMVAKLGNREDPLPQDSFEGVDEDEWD
Sequence of UniProt O75911 (O75911 whole entry, looked up): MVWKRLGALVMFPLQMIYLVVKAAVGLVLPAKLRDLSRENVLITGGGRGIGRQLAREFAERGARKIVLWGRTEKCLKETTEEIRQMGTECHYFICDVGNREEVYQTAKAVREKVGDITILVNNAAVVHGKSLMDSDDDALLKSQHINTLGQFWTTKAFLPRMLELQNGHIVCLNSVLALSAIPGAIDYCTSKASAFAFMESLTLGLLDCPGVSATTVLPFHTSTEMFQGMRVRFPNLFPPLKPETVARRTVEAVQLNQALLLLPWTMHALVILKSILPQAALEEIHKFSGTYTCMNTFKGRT

log2 fold change, inactive:
DERA (UniProt Q9Y315) 0.013, DCP2 (UniProt Q8IU60) 0.025, DNAAF5 (UniProt Q86Y56) -0.003, CORO1A (UniProt P31146) 0.155, DIAPH3 (UniProt Q9NSV4) -0.04, CTPS1 (UniProt P17812) -0.007, CNOT2 (UniProt Q9NZN8) 0.004, CYCS (UniProt P99999) 0.011, DNAJC1 (UniProt Q96KC8) -0.011, DHRS3 (UniProt O75911) -0.007, CORO7 isoform 3 (UniProt P57737) 0.009, CYP51A1 (UniProt Q16850) -0.092, DES (UniProt P17661) 0.048, COG5 isoform 2 (UniProt Q9UP83) 0.019, DOK1 (UniProt Q99704) 0.021, CSTF2 (UniProt P33240) 0.002, CSNK2A1 (UniProt P68400) 0.112, COG2 (UniProt Q14746) 0.011, DAZAP1 (UniProt Q96EP5) 0.02, CSK (UniProt P41240) 0.107, DLGAP5 (UniProt Q15398) -0.013, COASY isoform 2 (UniProt Q13057) -0.019, DPH5 isoform 5 (UniProt Q9H2P9) -0.027
